From ChEMBL document CHEMBL4513216, “Probing the Open Global Health Chemical Diversity Library for Multistage-Active Starting Points for Next-Generation Antimalarials” (ACS Infect Dis, 2020)
About 2,700 (4%) of roughly 68,000 compounds showed an effect of 50% or more. The sample holds strong results, similar compounds and a random draw of the others, so the mix is not that of the screen.

These compounds were tested on Plasmodium berghei (assay: Screen against P. berghei liver stage (PbLuc), transformed with Luciferase, at 2uM). Conditions: tested at 2 uM.
Type: functional, HepG2
With `Cn1ccc(NCc2cc3cc(F)ccc3o2)n1` the INHIBITION was 5.1%.
With `CS(=O)(=O)c1cccc(S(=O)(=O)NC(=O)CCC2CCCCC2)c1` the INHIBITION was -10.29%.
Work on `Cc1csc(N2CCN(C(=O)Cc3cccs3)CC2)n1` yielded an INHIBITION of 6.07%.
In the case of `NC(=O)c1cn[nH]c1C1CCCN1C(=O)c1cnccn1` (centres undefined), the INHIBITION is reported as 39.5%.
For `CN(C)CCN1CCc2ncc(CN(C)Cc3ccco3)n2CC1`, the INHIBITION was 52.05%.
`O=C(Nc1ccccc1)c1nn(C2CCS(=O)(=O)C2)c2c1CCCC2` (centres undefined) was tested, and the INHIBITION was 73.37%.
In the case of `Cc1c(CN2CC[C@@H](N3CCC(O)CC3)[C@H](O)C2)[nH]c2ccc(Cl)cc12`, the INHIBITION is reported as -31.36%.
For `Cc1cc(N2CCC3(CCC(=O)N(CCO)C3)CC2)nc(N(C)C)n1`, the INHIBITION was 19.59%.
In the case of `CCN1CCOC(CNCc2ccc(OCc3ccccn3)cc2)C1` (centres undefined), the INHIBITION is reported as 50.75%.
With `CC(C(=O)N(C)C)N1CCCN(C(=O)Oc2ccccc2)CC1` (centres undefined) the INHIBITION was 10.43%.
Work on `Cc1ccc(CN(C)C(=O)Cn2nc(-c3ccc(F)cc3)oc2=O)cc1` yielded an INHIBITION of 5.28%.
Work on `Cc1cc(CN2CCC(CNC(=O)Cc3ccc(F)cc3)C2)[nH]n1` (centres undefined) yielded an INHIBITION of -73.43%.
With `NC(=O)Nc1cccc(CNC(=O)CCCc2ccccc2)c1` the INHIBITION was 3.01%.
For `Cc1ccc(CN2C[C@H](OCC3CCOCC3)[C@H]3COC[C@H]32)o1`, the INHIBITION was 18.32%.
`Cc1c(Br)cccc1C(=O)NCC1CCNCC1` was tested, and the INHIBITION was 5%.
`CN1CC(=O)N(c2cnn(C)c2)CC12CCN(Cc1ccccc1)C2` (centres undefined) showed an INHIBITION of 15.96%.
Compound `CC(=O)N(C)c1nc(CN2CCCC2Cn2nc(C)cc2C)cs1` (centres undefined) has an INHIBITION of -43.47%.
`COc1ccnc(N2C[C@H]3CC[C@@H](C2)N(CC2CCC2)C3=O)n1` showed an INHIBITION of -24.7%.
Work on `CCc1nc2c(NCC3COc4c(cccc4OC)C3)ncnc2o1` (centres undefined) yielded an INHIBITION of 1.39%.
`Cc1ccc(C(CNCc2nccn2C)N2CCOCC2)s1` (centres undefined) showed an INHIBITION of 69.82%.
For `N#Cc1cccnc1NCc1cccc(C(=O)NCC2CCCCO2)c1` (centres undefined), the INHIBITION was 27.85%.
With `O=C(NC1CC1)c1cc(Cl)ccc1-n1cnnn1` the INHIBITION was -14%.
Work on `c1csc(-c2nc(CN3CCOC(Cn4cccn4)C3)co2)c1` (centres undefined) yielded an INHIBITION of -25.44%.
In the case of `CC(C)=CCN1CCN(C(=O)c2snnc2C)[C@H]2CS(=O)(=O)C[C@H]21`, the INHIBITION is reported as 51.38%.
Compound `Cc1cscc1-c1nc(C2CCOC2)no1` (centres undefined) has an INHIBITION of 10.22%.
In the case of `CC(NCc1ccncc1)c1cc(F)ccc1N1CCN(C)CC1` (centres undefined), the INHIBITION is reported as 24.88%.
For `CC[C@@H]1N(Cc2ccc(C)s2)CCC[C@]12CCC(=O)N2C`, the INHIBITION was 20.42%.
`Cc1ncc(S(C)(=O)=O)c(N(C)CCCc2cnn(C)c2)n1` was tested, and the INHIBITION was 13.95%.
In the case of `CCC(C)N(Cc1ccncc1)C(=O)CCC(=O)OC` (centres undefined), the INHIBITION is reported as -28.11%.
In the case of `O=C1COc2ccc(C(=O)NS(=O)(=O)c3cc(F)ccc3F)cc2N1`, the INHIBITION is reported as -9.66%.
With `CCn1cc(CN2CCCN(C(=O)C3=NN(C)C(=O)CC3)CC2)cn1` the INHIBITION was 59.73%.
For `CN(C)CCNC(=O)c1noc2c1CN(C(=O)N(C)C)CC2`, the INHIBITION was 59.76%.
Compound `CS(=O)(=O)N1CCC(NC(=O)COc2ccc(Cl)cc2)CC1` has an INHIBITION of 54.86%.
In the case of `CNc1nc(N2CCC3(CCCNC3=O)C2)nc2c1CCC2` (centres undefined), the INHIBITION is reported as 56.49%.
`O=S(=O)(NCCCn1cncn1)c1ccc2c(c1)OCCO2` showed an INHIBITION of 65.71%.
`CNc1nc(CNC(=O)Nc2cccc(Cl)c2Cl)cs1` gave an INHIBITION of 61.09%.
`CCc1cnc(CN(C)C2CCN(CCc3ccccn3)C2)o1` (centres undefined) was tested, and the INHIBITION was -3.88%.
`COc1cccc2c1OCC(NC(=O)NCCc1ccccn1)C2` (centres undefined) gave an INHIBITION of 40.59%.
`CN1CCCC1c1cccc(Cc2ccc(F)cc2)n1` (centres undefined) showed an INHIBITION of 16.32%.
For `CN1[C@H](Cn2cncn2)C[C@@H]2CN(Cc3cccc(C#N)c3)CC[C@@H]21`, the INHIBITION was 12.3%.
`CCN(Cc1cc(F)c(OC)c(Cl)c1)Cc1nc(COC)no1` gave an INHIBITION of -20.98%.
Work on `Cc1nsc(C(=O)NCCc2ccc(S(N)(=O)=O)cc2)n1` yielded an INHIBITION of -43.28%.
Work on `Cc1nc(NC(=O)c2c(-n3cnnn3)sc(C)c2C)sc1C` yielded an INHIBITION of 60.67%.
Work on `Cn1cc(C2COC3(CCN(C(=O)Cn4cccn4)CC3)C2)cn1` (centres undefined) yielded an INHIBITION of 12.36%.
Work on `Cc1n[nH]cc1C(=O)NCc1cccnc1N1CCc2ccccc2C1` yielded an INHIBITION of 18.63%.
`CC1(C(=O)NCc2cccnc2Oc2ccc(F)cc2F)CCCNC1` (centres undefined) showed an INHIBITION of -20.29%.
In the case of `O=C(Cn1cnc(NC(=O)CC2CCCC2)n1)NCc1ccccc1`, the INHIBITION is reported as 67.59%.
With `c1ccc(Cc2nc(CNC3CCOC4(CCOCC4)C3)no2)cc1` (centres undefined) the INHIBITION was 1.06%.
Work on `O=C(NCCCn1cccn1)N1CCCC1c1ccsc1` (centres undefined) yielded an INHIBITION of 16.21%.
`NC(=O)COc1cccc(CN2CCCC2c2ccc[nH]2)c1` (centres undefined) gave an INHIBITION of -4.58%.
`OC1(CN2CCCC(Cn3cncn3)C2)CCCCC1` (centres undefined) was tested, and the INHIBITION was 19.9%.
`CN1CC2(CCN(C(=O)c3ccc(=O)n(C)c3)CC2)CC1=O` was tested, and the INHIBITION was 53.13%.
`OC(CNCc1ccccc1C(F)(F)F)c1ccccc1` (centres undefined) was tested, and the INHIBITION was -2.86%.
`CCC(C)NC(=O)Nc1ccc(CN2CCOC2=O)cc1` (centres undefined) showed an INHIBITION of -5.28%.
Work on `CCc1csc(C2CCCN(C(=O)c3c[nH]c(C)n3)C2)n1` (centres undefined) yielded an INHIBITION of 33.91%.
Compound `Cc1cnn(CC2CCCN2C(=O)CCc2ccncc2)c1` (centres undefined) has an INHIBITION of -5.39%.
For `O=C(O)c1cnc(N2CCC(c3nccn3CC3CC3)CC2)c(Cl)c1`, the INHIBITION was 60.39%.
`CN(C)c1cc(CNC(=O)Nc2cccnc2N2CCCC2)ccn1` gave an INHIBITION of -43.4%.
`c1cncc(COCC2CN(Cc3ccsc3)Cc3ccnn3C2)c1` (centres undefined) showed an INHIBITION of -10.99%.
`Cc1ccc(C)c(NC(=O)c2coc(C)n2)c1` gave an INHIBITION of 48.68%.
`CCS(=O)(=O)NC1CCCN(Cc2ccn(C)c(=O)c2)C1` (centres undefined) was tested, and the INHIBITION was -21.09%.
For `CO[C@@H]1CCN(Cc2nccs2)C[C@@H]1Cc1cccc(C)c1`, the INHIBITION was 10.17%.
`CCc1[nH]n(C)c(=N)c1-c1ccc2c(c1)OCO2` showed an INHIBITION of 37.53%.
In the case of `Cc1ccc(C(=O)CCC(=O)N2CCC(c3nncn3C)CC2)cc1`, the INHIBITION is reported as 54.85%.
In the case of `Cc1[nH]c2c(C)ccc(C)c2c1CC(=O)NCC(O)c1cccnc1` (centres undefined), the INHIBITION is reported as 31.65%.
`Cc1ccc2nnc(C(=O)NCCCn3cccn3)nc2c1` gave an INHIBITION of -41.49%.
`CC(C)N(C)Cc1cc(=O)n2c(n1)CN(C(=O)c1cnccn1)CCC2` was tested, and the INHIBITION was -14.64%.
For `CCc1n[nH]c(C2CN(C(=O)c3nc(C)ncc3Cl)CCO2)n1` (centres undefined), the INHIBITION was 63.95%.
In the case of `Cc1nn(CC(C)C)c(N(C)C)c1CNCc1ccnn1C`, the INHIBITION is reported as 9.97%.
In the case of `COc1ccc(C2CC(=O)Nc3c2nc2n3CCCC2)cc1O` (centres undefined), the INHIBITION is reported as 24.29%.
`COc1ccc(N2CCN(C(=O)CCc3n[nH]c(C)n3)CC2=O)cc1` showed an INHIBITION of 62.3%.
In the case of `CCOCC(O)CN1CCN(C(=O)c2cnc3n[nH]c(C)c3c2)CC1` (centres undefined), the INHIBITION is reported as 21.89%.
Compound `Cc1nc(CN(C)C2CCN(CCCc3ccccc3)C2)no1` (centres undefined) has an INHIBITION of 16.25%.
For `O=C(OC1CCC1)c1ncccc1C(F)(F)F`, the INHIBITION was 46.63%.
`Cc1nc(C)n(CC2CCCCN2CC(=O)Nc2cc(C)on2)n1` (centres undefined) showed an INHIBITION of 64.16%.
`Cc1cc(C(=O)N2CCN(c3nc4c(C(C)C)cccc4s3)CC2)no1` showed an INHIBITION of 23.65%.
Work on `COc1ccccc1CC(=O)N1CCN(Cc2ccco2)C[C@@H]1C` yielded an INHIBITION of 4.19%.
For `COc1c(C)cnc(CN(C)C2CCCCC2)c1C`, the INHIBITION was 11.8%.
Work on `NC(=O)CCC1CCCN(c2ccnc3cc(F)ccc23)C1` (centres undefined) yielded an INHIBITION of 1.01%.
`CNc1cc(C)nc(C2CN(Cc3cc[nH]n3)CCO2)c1` (centres undefined) showed an INHIBITION of 21.37%.
In the case of `CN(C)c1cc2c(nn1)CCN(C(=O)c1cc3c(s1)CCCC3)C2`, the INHIBITION is reported as 28.39%.
In the case of `Cc1nnsc1CN(C)C(=O)CCn1cnc2ccccc21`, the INHIBITION is reported as -40.44%.
`Cc1cccc(COc2ccc(C(C)N)cc2)c1` (centres undefined) showed an INHIBITION of 54.49%.
In the case of `CN1CCN(C(=O)NCCc2ccc(F)cc2)[C@H]2CS(=O)(=O)C[C@H]21`, the INHIBITION is reported as 50.59%.
`Clc1ccc(-c2nnc([C@H]3CCN(C4CCCCC4)C3)o2)cc1` was tested, and the INHIBITION was -57.27%.
In the case of `CC(C)(C)c1nc(CN2CCCC2Cn2cncn2)no1` (centres undefined), the INHIBITION is reported as 45.83%.
In the case of `O=C(c1ccc2c(c1)COC2)N1CCC(Nc2cccnn2)CC1`, the INHIBITION is reported as 31.19%.
Work on `COc1ccc(CS(=O)(=O)CC(=O)NCC2CC2)cc1F` yielded an INHIBITION of 29.89%.
Work on `N#Cc1cccc(CN2Cc3nccn3CC(COCC3CC3)C2)c1` (centres undefined) yielded an INHIBITION of -17.39%.
In the case of `CCc1nc(CN2CCCN(C(=O)CCc3ccco3)CC2)cs1`, the INHIBITION is reported as 44.12%.
`CN1CCCC1CCn1ccnc1-c1nc(-c2ccccc2)no1` (centres undefined) showed an INHIBITION of 17.37%.
For `CCCSCC(=O)NCc1cccc(CN(C)CC)c1`, the INHIBITION was 15.56%.
For `COCCOc1ccccc1C(=O)NCCN(C)C(C)C`, the INHIBITION was 27.5%.
`O=C(N1CCCC1)N1CCN(c2ccc(Cl)nn2)C(=O)C1` was tested, and the INHIBITION was 11.51%.
In the case of `COCc1nn(C(C)C)c2c1CCN(Cc1ccoc1)C2`, the INHIBITION is reported as 6.35%.
`Cc1cc(CN2CCCC2c2c(C)nn(C)c2Cl)on1` (centres undefined) showed an INHIBITION of -50.23%.
`CCc1n[nH]c(C2CN(CC(=O)NCCc3ccsc3)CCO2)n1` (centres undefined) was tested, and the INHIBITION was 12.46%.
`Cc1nc(CN2CCC23CCN(C(=O)c2ccco2)CC3)cs1` showed an INHIBITION of 30.15%.
In the case of `O=C(c1cnccn1)N1C[C@@H](OCc2cccnc2)[C@H]2OCCC[C@H]21`, the INHIBITION is reported as -39.95%.
`COc1ccc(C(=O)N2CCC(Nc3cccnn3)CC2)c(F)c1` was tested, and the INHIBITION was -33.22%.
`O=C(c1ccc(S(=O)(=O)NCCc2ccccn2)cc1)N1CCCC1` was tested, and the INHIBITION was 29.41%.
`CCCc1n[nH]c(C2CN(CCCS(C)(=O)=O)CCO2)n1` (centres undefined) showed an INHIBITION of 2.1%.
Work on `CCOC(=O)CCCNC(=O)CN1CCN(c2ncccn2)CC1` yielded an INHIBITION of 6.56%.
In the case of `CN(C)C(=O)c1cn[nH]c1C1(C)CCN(c2ncccn2)CC1`, the INHIBITION is reported as -16.2%.
